# Source: PubChem BioAssay
# Rows were chosen to be rich in hits. Some 4.9% of all compounds tested hit in one or more screens of this group.
# OTUD3 inh: inhibitors of human OTUD3 deubiquitinase; Q5T2D3; purified OTUD3, Ub-rhodamine fluorescence, 2 h; inhibition, % at 25 µM; actives 0.7% (n = 47,000); AID 1645858
# USP7 inh: human USP7 deubiquitinase inhibition; Q93009; purified USP7, Ub-rhodamine cleavage fluorescence; inhibition, % at 20 µM; actives 0.3% (n = 47,000)
# USP10 block: blocks human USP10 ubiquitin-rhodamine cleavage; purified USP10, Ub-rhodamine fluorescence, 60 min; actives 1.1% (n = 47,000); Q14694; inhibition, % at 20 µM; AID 1645856
# UCHL1 inh: blocks human UCHL1 ubiquitin-rhodamine cleavage; purified UCHL1, Ub-rhodamine cleavage fluorescence; actives 0.2% (n = 47,000); P09936; inhibition, % at 20 µM; AID 1645859
# USP8 inh: human USP8 deubiquitinase inhibition. inhibition, % at 20 µM. P40818. purified USP8, Ub-rhodamine cleavage fluorescence, 30 min. actives 4.2% (n = 47,000). AID 1645853
# Hits are given with their value; - = inactive. No stated cut-off is given here; in the data, active means inhibition above about 30%; inactive means the rest.
SMILES,OTUD3 inh,USP7 inh,USP10 block,UCHL1 inh,USP8 inh
Cc1ccccc1CN1C[C@@H]2c3nc(NCC4CC4)ncc3CS(=O)(=O)[C@@H]2C1,-,-,-,-,35
COc1ccc(NC(=O)CSc2nnc(-c3ccco3)n2C)cc1OC,-,-,-,-,-
O=C(NCC1(c2ccccc2)CCC1)c1nc2n(n1)-c1ccccc1S(=O)(=O)N2,-,-,39.4,-,-
COC(=O)c1ccc(C2CC(=O)Nc3c2sc(C(=O)O)c3-c2ccc(OC)cc2)cc1 (stereo unspecified),-,-,-,-,-
Cc1cc(C)cc(NS(=O)(=O)c2cc(C(=O)NCc3cccnc3)ccc2C)c1,-,-,-,-,-
COc1ccc(N2CCn3c(SCC(=O)Nc4cccc(F)c4)nnc32)cc1,-,-,-,-,31.0
CC(=O)Nc1cccc(C(=O)Nc2ccc3c(c2)CCN3C(=O)C2CC2)c1,-,-,-,-,-
Cc1cc(C(F)(F)F)n(-c2ccc(NC(=O)Nc3cccc(C(F)(F)F)c3)cc2)n1,31.4,-,30.2,-,-
COc1ccc(CN(C(=O)c2nc3n(n2)-c2ccccc2S(=O)(=O)N3)C2CC2)cc1,-,-,-,-,-
COCCN1CCS(=O)(=O)c2c(Cl)c(F)nc(Oc3ccccc3F)c21,-,-,-,-,53
Cn1cc(NC(=O)Nc2cccc(C(F)(F)F)c2)c2ccccc2c1=O,88.4,-,68.0,-,97.2
Cc1cccc(NC(=O)C2CCc3nc(N4CCOCC4)ncc3C2)c1 (stereo unspecified),-,-,-,-,-
CC(C)=CCc1c(O)cc2c(c1C)OC(=O)c1c(C)c(Cl)c(O)c(CO)c1O2,-,-,48,-,-
CCc1cc2c(=O)[nH]c(Cc3ccc(OC)cc3)nc2s1,-,-,-,-,35
C[C@H](NC(=O)c1cc2ccccc2[nH]1)C(=O)Nc1ccc2c(c1)OCCO2,-,-,-,-,-
O=C1CC(C(=O)Nc2ccccc2)N=C(N2CCN(c3ccccc3F)CC2)N1 (stereo unspecified),-,-,-,-,-
Cc1ccc(C(=O)O)cc1NC(=O)C(Sc1cccc(NC(=O)c2ccccc2C)c1)c1ccccc1 (stereo unspecified),49,-,37,-,-
O=C(c1cc(-c2ccc(F)cc2)n[nH]1)N1CCN(c2ccc(N3CCOCC3)nn2)CC1,-,-,-,-,-
COc1cccc(NC(=O)c2oc3ccccc3c2NC(=O)COc2cccc(OC)c2)c1,-,-,34.7,-,-
CC(=O)OCC[C@@H]1[C@@]2(C)CCCC(C)(C)C2CC[C@@]1(C)O (stereo partly specified),-,-,-,-,-
CC(=O)Nc1ccc(N2C(=O)c3cc(-c4ccco4)nn3CC2(C)C(=O)NCc2ccc(F)cc2)cc1 (stereo unspecified),-,-,-,-,39
COCCNC(=O)C1(C)Cn2nc(-c3ccco3)cc2C(=O)N1c1ccc(NC(C)=O)cc1 (stereo unspecified),-,-,-,-,-
COc1ccc(CCNCc2cc3c(C)nn(-c4ccccc4)c3[nH]c2=O)cc1OC,-,-,-,-,-
O=C(CN1C(=O)COc2ccc(Cl)cc21)Nc1cccc2ncccc12,-,-,-,-,73
CN(C(=O)Cn1c(=O)n(CCC(=O)NCc2ccc3c(c2)OCO3)c(=O)c2ccccc21)C1CCCCC1,-,-,-,-,-
SMILES,OTUD3 inh,USP7 inh,USP10 block,UCHL1 inh,USP8 inh
COc1ccc(N/C=C/c2onc(-c3c(Cl)cccc3Cl)c2C#N)c(OC)c1,-,-,-,-,-
COc1ccccc1CNC(=O)c1cccc(Nc2nc3ccccc3n3cnnc23)c1,-,-,-,-,-
CCOC(=O)c1cc2c(ccn2C)n1CC(=O)N1CCN(C(=O)c2ccco2)CC1,-,-,-,-,37
Cn1nccc1C(=O)N1CC[C@]2(C)[C@H]1CCCCC(=O)N2Cc1ccc(C(F)(F)F)cc1,-,-,-,-,-
O=c1c2cc(Cl)ccc2ncn1Cc1csc(-c2ccccc2)n1,-,-,-,-,-
COc1ccccc1Nc1ncc(C(=O)NCCc2ccc(Cl)cc2)c2ccccc12,-,-,-,-,37
CS(=O)(=O)N1CCN(Cc2ccc(=O)n(CC3CC3)c2)CC1,-,-,-,-,48
O=C(c1cccs1)[C@@H]1[C@@H](C(=O)c2ccc3c(c2)OCO3)[C@]2(C(=O)Nc3ccccc32)[C@H]2C=Cc3ccccc3N12,-,-,-,-,38
Cc1c(-c2nsc(NC(=O)c3ccc(Cl)cc3)n2)nnn1-c1ccccc1F,-,-,43,-,86
COCCN(C(=O)C1CC1)c1nc(-c2ccccc2)cs1,-,-,-,-,31
COC(=O)c1c(OC)cc2c(c1C)Oc1c(Cl)c(O)c(Cl)c(C)c1C(=O)O2,-,-,32,-,-
Cc1nc(C2CCCN2C(=O)c2ccnn2C)nc2c1CC(=O)N2Cc1ccc(F)cc1 (stereo unspecified),-,-,-,-,40
COc1ccc(N2CCn3c(SCC(=O)Nc4cccc(C(F)(F)F)c4)nnc32)cc1,-,-,-,-,-
CC1c2cc3c(cc2CCN1CC(=O)Nc1cc(Cl)ccc1-n1cncn1)OCCCO3 (stereo unspecified),-,-,-,-,47
COc1ccc(S(=O)(=O)N2CCOC(c3ccccc3)C2)c(C)c1 (stereo unspecified),-,-,-,-,-
O=C(Cn1c(=O)n(Cc2ccc(F)cc2)c(=O)c2ncccc21)NCc1ccc(F)cc1,-,-,-,-,44
O=C(Cn1c(=O)n(Cc2ccc3c(c2)OCO3)c(=O)c2ncccc21)NCc1ccccc1,44,-,-,-,38
CCOC(=O)c1cc2c(ccn2C)n1Cc1ccc2ccccc2n1,-,-,-,-,57
COC(=O)CSc1nnc(-c2ccccc2O)n1Cc1ccccc1,-,-,-,-,37
O=C(CC1N=C(N2CCN(c3ccccc3)CC2)NC1=O)Nc1ccc(Cl)cc1 (stereo unspecified),-,-,-,-,-
COc1ccccc1N1CC(c2nc3ccccc3n2CCCCOc2ccccc2)CC1=O (stereo unspecified),-,-,-,-,-
Cc1ccc(S(=O)(=O)Nc2cccc(Cl)c2)cc1NC(=O)CCc1ccccc1,-,-,-,-,-
Cc1cccc(Cn2c(C3CCCO3)nc3ccccc32)c1 (stereo unspecified),-,-,-,-,-
O=C(Nc1c2c(nn1-c1ccc([N+](=O)[O-])cc1)CS(=O)(=O)C2)c1cccs1,-,-,-,-,-
COc1ccc(CNC(=O)CCn2c(=O)c3sccc3n(Cc3ccccc3C#N)c2=O)cc1,-,-,-,-,-
COC(=O)c1ccc2c(=O)n(CCCCCC(=O)NCCc3ccc(OC)c(OC)c3)c(=O)[nH]c2c1,-,-,-,-,46
CC(C)CCCCCCCCCCCC(=O)O,-,-,30,-,-
c1ccc(-c2nc(-c3nnn(-c4ccccc4)c3-c3ccncc3)no2)cc1,-,-,-,-,-
CC1=NOC(CNC(=O)Nc2ccccc2Cl)C1 (stereo unspecified),-,-,-,-,-
CN1C(=O)CO[C@H](c2ccc(NC(=O)c3ccc(C#N)cc3)cc2)[C@H]1CO,-,-,-,-,-
